Where a structure was tested more than once in an assay, its records may differ in their call. Activity calls are given as the source filed them. Rule for the calls: active = hit-call score of the fitted dose curve at least 0.9, where 1 is the maximum; inactive = score below 0.9.
What follows are molecules tested against Myc proto-oncogene protein (Homo sapiens) (UniProt P01106) (assay: ATG_Myc_CIS: Attagene CIS-FACTORIAL HepG2 Assay for human Myelocytomatosis (Myc) Proto-Oncogene Transcription Factor (AID 2282990)). Settings: HepG2, Attagene cis-reporter transcription factor activity; actives raise or lower the signal.
Description: ATG_CIS is a cell-based, multiplexed-readout assay that uses HepG2, a human liver cell line, with measurements taken at 24 hours after chemical dosing in a 24-well plate.ATG_Myc_CIS is one of 52 assay component(s) measured or calculated from the ATG_CIS assay. It is designed to make measurements of mRNA induction, a form of inducible reporter, as detected with fluorescence intensity signals by Reverse transcription polymerase chain reaction (RT-PCR) and Capillary electrophoresis technology.Data from the assay component ATG_Myc_CIS was analyzed into 1 assay endpoint. This assay endpoint, ATG_Myc_CIS, was analyzed with bidirectional fitting relative to DMSO as the negative control and baseline of activity. Using a type of inducible reporter, measures of mRNA for gain or loss-of-signal activity can be used to understand the reporter gene at the transcription factor-level as they relate to the gene MYC. Furthermore, this assay endpoint can be referred to as a primary readout, because this assay has produced multiple assay endpoints where this one serves a reporter gene function. To generalize the intended target to other relatable targets, this assay endpoint is annotated to the dna binding intended target family, where the subfamily is basic helix-loop-helix leucine zipper.
Human liver HepG2 cells are transiently transfected with multiple reporter transcription units (MRTUs) in 6-well plates using FuGene 6 reagent (Roche; 3 ml FuGene/1 mg DNA). The MRTU constructs are regulated by a cis-regulating element (promoter). […] A major difference between the CIS and TRANS system is that in CIS activities of endogenous TFs are measured, whereas the TRANS assay evaluates changes in activities of exogenous, chimeric NR-Gal4 proteins. […] At the end of 24 hour incubation, total RNA was isolated using TriZol reagent (Invitrogen). The isolated RNA is then reverse-transcribed using oligo(dT) primer and Mo-MLV reverse transcriptase (Invitrogen) with DNAse I (Ambion) treatment for 30 min. The one-tenth of the produced cDNA was amplified by PCR using Taq DNA polymerase (Invitrogen) and two reporter sequence-specific primers. The PCR products were fluorescently labeled by primer extension with 6-arboxyfluorescein (6-FAM) 5'-labeled reporter sequence-specific primer (2 min at 95 C, 20 s at 68 C and 10 min at 72 C) and these products were digested with 5U of HpaI (New England Biolabs) for 2h at 37 C. The fragments were purified using Qiaquick PCR columns (Qiagen), analyzed on an ABI 3130xL genetic analyzer (Applied Biosystems) with peak positions identified by using a set of X-rhodamine (ROX)-labeled MapMarker1000 molecular weight standards (BioVentures). The raw capillary electrophoresis data was processed using Attagraph software (Attagene).

Sequence of Myc proto-oncogene protein (Homo sapiens) (P01106 whole entry, looked up): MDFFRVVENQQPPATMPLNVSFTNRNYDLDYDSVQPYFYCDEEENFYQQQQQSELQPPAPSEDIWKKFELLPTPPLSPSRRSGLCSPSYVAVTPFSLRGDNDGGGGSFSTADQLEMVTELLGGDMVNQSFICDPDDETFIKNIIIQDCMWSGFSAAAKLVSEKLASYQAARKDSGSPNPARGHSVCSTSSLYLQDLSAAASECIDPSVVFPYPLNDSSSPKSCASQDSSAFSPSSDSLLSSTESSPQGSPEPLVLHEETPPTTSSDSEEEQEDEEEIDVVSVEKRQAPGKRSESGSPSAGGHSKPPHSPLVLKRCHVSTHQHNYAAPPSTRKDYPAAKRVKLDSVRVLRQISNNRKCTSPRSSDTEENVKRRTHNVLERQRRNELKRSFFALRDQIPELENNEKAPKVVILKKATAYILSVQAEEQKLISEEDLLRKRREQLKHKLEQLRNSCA

SMILES | AC50 | outcome
CCCCCCCCn1sccc1=O | 17.5 µM (active) | 
CCCCC(CC)COC(=O)c1ccc(C(=O)OCC(CC)CCCC)c(C(=O)OCC(CC)CCCC)c1 (stereo not given) |  | inactive
COc1cc(C=O)cc2c1[C@H](COC(N)=O)[C@]1(OC(C)=O)ON2C[C@H]2[C@@H]1N2C(C)=O | 7.48 µM (active) | 
CN(C)C(=O)Nc1ccc(Cl)cc1 |  | inactive
C=CCc1ccc2c(c1)OCO2 |  | inactive
CCC(C)c1ccc(O)cc1 (stereo not given) |  | inactive
CCOC(=O)[C@]1(c2ccccc2)Oc2ccccc2[C@@H]1N | 24.5 µM (active) | 
CC(C)(C)OOC(C)(C)CCC(C)(C)OOC(C)(C)C |  | inactive
COC(=O)Nc1nc2ccccc2[nH]1 |  | inactive
Cc1ccc(N)c(N)c1 |  | inactive
CCCCCOC(=O)c1ccccc1C(=O)OCCCCC |  | inactive
CCOc1cccc(C2(N3CCN(c4ccccc4)CC3)CCC(C)CC2)c1 (stereo not given) |  | inactive
c1ccc(NNc2ccccc2)cc1 |  | inactive
ClC1=C(Cl)[C@]2(Cl)[C@H]3[C@H]([C@@H]4C=C[C@H]3C4)[C@@]1(Cl)C2(Cl)Cl |  | inactive
CC(C)(OOC(C)(C)c1ccccc1)c1ccccc1 | 77.6 µM (active) | 
Nc1ccc(N=Nc2ccccc2)cc1 |  | inactive
CCCCOC(=O)c1ccccc1C(=O)OCc1ccccc1 |  | inactive
N#CC(Br)(Br)C(N)=O |  | inactive
CS(=O)(=O)NC(=O)c1cc(Oc2ccc(C(F)(F)F)cc2Cl)ccc1[N+](=O)[O-] |  | inactive
Clc1ccc(C(c2ccc(Cl)cc2)C(Cl)(Cl)Cl)cc1 |  | inactive

SMILES | AC50 | outcome
Nc1ccc(Cl)cc1N |  | inactive
O=[N+]([O-])C(Br)(CO)CO | 74.6 µM (active) | 
CC(O)CCO (stereo not given) |  | inactive
[As]#[In] |  | inactive
CC(C)(O)c1cnn2c(-c3ccc(F)c(-c4c(F)cccc4C#N)c3)cnc2n1 |  | inactive
Cc1ccc(N)cc1 |  | inactive
O=C(O)C1C2CCC(O2)C1C(=O)O (stereo not given) |  | inactive
O=C(Oc1ccc(Br)cc1)N1CCN2CCC1CC2 |  | inactive
O=C(N[C@H](c1ccccc1)[C@@H]1CN2CCC1CC2)c1c(Cl)ccc(C(F)(F)F)c1Cl |  | inactive
C1=Cc2cccc3cccc1c23 |  | inactive
CCNS(=O)(=O)C(F)(F)C(F)(F)C(F)(F)C(F)(F)C(F)(F)C(F)(F)C(F)(F)C(F)(F)F | 96.5 µM (active) | inactive
Nc1ccc(Oc2ccc(N)cc2)cc1 |  | inactive
CCC12COCN1COC2 |  | inactive
Cc1ccc(N=C=O)cc1N=C=O |  | inactive
N#CC(Br)Br |  | inactive
CC(C)N(Cc1ccccc1)C(=O)C(C)(C)C |  | inactive
CC(C)(C)C(O)(CCc1ccc(Cl)cc1)Cn1cncn1 (stereo not given) |  | inactive
OCCOCCO |  | inactive
c1ccc2c(c1)-c1cccc3cccc-2c13 |  | inactive
